# Laboratory results from PubChem BioAssay (NCI).
# About 83,000 compounds went through this panel and 20% of them were active in at least one assay; those are over-represented in the sample as a whole.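 How to read the values: 0–100, growth inhibition (40 = 60% inhibited); 0, no net growth; -100 to 0, cell death (-40 = 40% of starting cells died; -100 = all dead).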 A number with no mark means an inactive call. Calls of active or inactive are those of the source. Rule for the calls: active = growth percent below 10; inactive = the rest.
# What was measured:
# Assay in all cases: NCI-60 one-dose screen, 48 h (100 = growth as untreated, 0 = no growth, -100 = all killed)
# Settings in all cases: 10 µM unless noted
# NCI-H23 lung = tested on: NCI-H23 lung
# NCI-H226 lung = tested on: NCI-H226 lung
# NCI-H322M lung = tested on: NCI-H322M lung
# HOP-62 NSCLC = tested on: HOP-62 NSCLC
# NCI-H460 lung = tested on: NCI-H460 lung
# HOP-92 NSCLC = tested on: HOP-92 NSCLC
# NCI-H522 lung = tested on: NCI-H522 lung
# A549/ATCC NSCLC = tested on: A549/ATCC NSCLC
# 786-0 renal = tested on: 786-0 renal
# COLO 205 colon = tested on: COLO 205 colon
# DU-145 prostate = tested on: DU-145 prostate
# K-562 leukemia = tested on: K-562 leukemia
# MALME-3M melanoma = tested on: MALME-3M melanoma
# MDA-MB-231 breast = tested on: MDA-MB-231 breast
# RXF 393 renal = tested on: RXF 393 renal
# SF-268 CNS = tested on: SF-268 CNS
# SF-295 CNS = tested on: SF-295 CNS
# SF-539 CNS = tested on: SF-539 CNS
# UACC-257 melanoma = tested on: UACC-257 melanoma
# M14 melanoma = tested on: M14 melanoma
SMILES,growth (NCI-H23 lung),growth (NCI-H226 lung),growth (NCI-H322M lung),growth (HOP-62 NSCLC),growth (NCI-H460 lung),growth (HOP-92 NSCLC),growth (NCI-H522 lung),growth (A549/ATCC NSCLC),growth (786-0 renal),growth (COLO 205 colon),growth (DU-145 prostate),growth (K-562 leukemia),growth (MALME-3M melanoma),growth (MDA-MB-231 breast),growth (RXF 393 renal),growth (SF-268 CNS),growth (SF-295 CNS),growth (SF-539 CNS),growth (UACC-257 melanoma),growth (M14 melanoma)
O=C1NC(=Nc2ccc(O)cc2)S/C1=C\c1cccc(Cl)c1,88.2%,102%,83.7%,76.1%,86.3%,72.5%,76.3%,54.9%,67.1%,102%,84.5%,21.9%,88.7%,96.2%,75.1%,74.1%,69.1%,68.6%,95.9%,56.7%
Cc1ncc(C(=O)Nc2ccc(CN3CCN(C)CC3)c(C(F)(F)F)c2)cc1C#Cc1cnc2cccnn12,-38.4% (active),-56.8% (active),-1.83% (active),4.59% (active),-53.1% (active),-4.77% (active),-18.9% (active),-2.38% (active),1.06% (active),-41.5% (active),5.5% (active),0.556% (active),-72% (active),-1.12% (active),-58.1% (active),-29.8% (active),8.94% (active),-52.2% (active),-2.41% (active),-79.9% (active)
COc1ccc(-n2nc(C)c3c(Nc4ccc(NC(=O)Nc5cccc(C(F)(F)F)c5)cc4)ncnc32)cc1,9.95% (active),34.1%,5.43% (active),-37.9% (active),1.6% (active),-26.4% (active),4.21% (active),-19.2% (active),-47.4% (active),-39.2% (active),18.2%,4.37% (active),-10.9% (active),-18.7% (active),-36% (active),22.8%,-44.1% (active),2.75% (active),-1.66% (active),-0.151% (active)
O=C1c2cc3c(cc2-c2c1c1ccc(F)cc1c(=O)n2CCCNCCO)OCO3,-57.3% (active),-60.1% (active),-33.3% (active),-48.9% (active),-36.8% (active),2.28% (active),-53.9% (active),-74.4% (active),-84.8% (active),-66.5% (active),-68.5% (active),-55.7% (active),-72.2% (active),-70% (active),-92.4% (active),-54.6% (active),-14.3% (active),-86.4% (active),-28% (active),-39.7% (active)
C=CC(COC(c1ccccc1)(c1ccccc1)c1ccccc1)N(CC)CC (stereo not given),65.2%,56.2%,87%,61.8%,58.1%,75.7%,54.9%,63.1%,77.6%,0.413% (active),69.9%,14.4%,61.9%,37%,-5.47% (active),81.9%,64.1%,62.6%,6.09% (active),9.54% (active)
O=c1c(F)cn(Cc2ccccc2CCl)c(=O)n1Cc1ccccc1CCl,-63.1% (active),-22% (active),-19.3% (active),-51.7% (active),-75% (active),-77.5% (active),-61.6% (active),1.3% (active),-54.7% (active),-75.3% (active),-51.3% (active),-6.67% (active),-28.1% (active),-19.4% (active),-30.7% (active),-16% (active),-62.4% (active),-24.1% (active),-48.1% (active),-63.6% (active)
Cn1c(NCCc2ccc(O)c(O)c2)nc2c1c(=O)n(Cc1ccc(Cl)c(Cl)c1)c(=O)n2C,91.5%,73.7%,82.1%,104%,88.2%,45.3%,-28.7% (active),80.3%,83%,57.4%,74.5%,79.6%,75.7%,69.5%,72%,64.8%,97.3%,75.6%,84.6%,85.6%
COc1cc(-c2nc3ccccc3[nH]2)ccc1OCC(=O)N=Nc1c(O)[nH]c2ccc(Cl)cc12,-42.4% (active),103%,-7.85% (active),-61.5% (active),-75.8% (active),-36.2% (active),-43.4% (active),35.6%,-79.9% (active),-48.5% (active),-37.8% (active),-25.4% (active),-66.9% (active),-87.4% (active),-56.5% (active),-72.9% (active),-68.8% (active),-83.9% (active),-18.7% (active),-71.7% (active)
CSc1nc2c(c(=O)[nH]1)C1(C(=O)Nc3ccccc31)c1c(nc(SC)[nH]c1=O)N2,105%,94.9%,92.5%,113%,103%,98.8%,123%,100%,103%,109%,105%,112%,93.7%,107%,103%,98.2%,103%,102%,104%,97.2%
C=C1c2nc3ccccc3n2C=C(c2cccc(Cl)c2)N1Cc1ccc(OC)cc1,29.4%,94.1%,44.6%,41.2%,4.58% (active),77.9%,-10.9% (active),14.3%,35.5%,95%,15.3%,0.532% (active),76.8%,36.3%,4.81% (active),21.7%,2.35% (active),-15% (active),34.4%,22.3%
Cc1cc(C)nc(SC2=C(Nc3ccc(O)cc3)C(=O)N(Cc3ccccc3)C2=O)n1,98.8% [40 µM],89.7% [40 µM],108% [40 µM],100% [40 µM],85.3% [40 µM],38.1% [40 µM],78.3% [40 µM],63% [40 µM],97.6% [40 µM],108% [40 µM],96.8% [40 µM],78.1% [40 µM],102% [40 µM],80.7% [40 µM],29.3% [40 µM],74.6% [40 µM],94.8% [40 µM],94.2% [40 µM],88.1% [40 µM],105% [40 µM]
CC1=C[C@H]2c3c(c(O)c(O)c4oc5cc(O)ccc5c(=O)c34)[C@H](c3cc(O)c(O)c4oc5cc(O)ccc5c(=O)c34)[C@H]2C(C)(C)C1,15.8%,26.3%,63.6%,39.8%,0.208% (active),-9.21% (active),13.7%,13.1%,47.9%,46.6%,34.4%,6.38% (active),60.8%,50.9%,54.5%,36%,21.5%,20.4%,62.7%,38.3%
COc1ccc(S(=O)(=O)N2CCCCC2)cc1NC(=O)c1[nH]c(C)c2c1CCCCC2=O,26%,46.2%,31.8%,26%,34.8%,26.9%,7.18% (active),28.2%,32.3%,22.9%,61.5%,22%,45.2%,29.1%,3.54% (active),48.1%,23.9%,24.9%,32%,36%
COc1ccc(-c2cc(=O)c3c(OC)c4ccoc4cc3o2)cc1,99.4%,95.5%,77.8%,108%,73.7%,90.1%,82.4%,86.2%,116%,102%,106%,88.2%,113%,91.7%,107%,97.9%,40.7%,105%,107%,115%
COc1ccc(C(=O)c2sc3nc4c(c(-c5cccnc5)c3c2N)CCCC4)cc1OC,97.7%,86.3%,99.5%,80.7%,77.4%,-11.7% (active),83%,82.2%,87.5%,94.6%,91.4%,15.2%,83.5%,38.3%,51%,64.9%,93.2%,73.4%,98.3%,118%
